Giardia FBPA inh = Giardia lamblia aldolase inhibition. Potency, µM (top dose mostly 59.6 µM), for the others: at the highest dose activity, negative = inhibition, hits mostly inhibitors. 290,000 compounds, 0.71% hits. AID 2451. purified Giardia FBPA. A8B2U2; further: nearly all actives have a fitted effect of over 55% in size
Target sequence (A8B2U2 whole entry, looked up): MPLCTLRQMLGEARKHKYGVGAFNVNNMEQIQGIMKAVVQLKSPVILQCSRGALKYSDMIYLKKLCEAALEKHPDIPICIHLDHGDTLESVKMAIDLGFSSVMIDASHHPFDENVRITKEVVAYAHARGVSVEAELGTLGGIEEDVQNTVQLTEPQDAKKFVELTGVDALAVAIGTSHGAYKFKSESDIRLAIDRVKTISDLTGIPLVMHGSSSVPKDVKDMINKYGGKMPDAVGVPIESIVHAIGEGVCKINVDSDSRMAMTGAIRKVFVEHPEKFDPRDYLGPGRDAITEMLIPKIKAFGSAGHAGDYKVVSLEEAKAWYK
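Giardia FBPA (40 nM reagent) was preincubated 10 min at RT with compound (up to 57.5 uM final), then substrate plus GAPDH/TPI/NAD/arsenate coupling system with diaphorase/resazurin was added; resorufin fluorescence (525/598 nm) was read after 20 min.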
AmpC inh detg = AmpC beta-lactamase inhibition with detergent present | AmpC hydrolysis of nitrocefin, absorbance 480 nm, 0.01% Triton | 370,000 compounds, 0.041% hits | Potency, µM (series often up to 114 µM), inactives show top-dose activity change, negative = inhibition, usual class: inhibitors | P00811;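 further: 0% = no-compound wells and -100% = no-enzyme wells; nearly all actives have a fitted effect of over 25% in size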
Target sequence (P00811 whole entry, looked up): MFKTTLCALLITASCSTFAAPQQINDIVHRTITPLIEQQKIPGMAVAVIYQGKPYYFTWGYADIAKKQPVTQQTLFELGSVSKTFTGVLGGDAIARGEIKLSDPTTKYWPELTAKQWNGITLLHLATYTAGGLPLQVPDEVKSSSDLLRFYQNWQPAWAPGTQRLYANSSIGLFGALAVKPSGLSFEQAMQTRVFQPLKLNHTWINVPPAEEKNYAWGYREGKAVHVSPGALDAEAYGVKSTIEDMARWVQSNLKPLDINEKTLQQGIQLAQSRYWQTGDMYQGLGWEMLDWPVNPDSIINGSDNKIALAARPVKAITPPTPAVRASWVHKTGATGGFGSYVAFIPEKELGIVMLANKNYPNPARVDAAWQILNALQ
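AmpC (5.3 nM in the dispensed reagent) in 20 mM phosphate pH 7.0 with 0.01% (detergent screen) or 0.0001% Triton X-100 was preincubated with compounds for 15 min at room temperature. Nitrocefin was then added from an 800 uM solution, and hydrolysis was followed at 480 nm.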
AmpC no deterg = AmpC beta-lactamase inhibition without detergent; 330,000 compounds, 0.52% hits; P00811; Potency, µM (highest dose often 57.1 µM), inactives show at the highest dose activity change, negative = inhibition, hits mostly inhibitors; AmpC nitrocefin hydrolysis, absorbance 480 nm, 0.0001% Triton;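 further: plate controls were no compound for no effect and no enzyme for full effect; nearly all actives have a fitted effect of over 20% in size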
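20 mM phosphate pH 7.0 + 0.01% (detergent screen) or 0.0001% Triton X-100; 5.3 nM AmpC reagent; cpd preinc 15 min RT; nitrocefin (800 uM stock) to start; A480 q20 s × 4 min; Activity was normalised to no-enzyme and no-compound control wells.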
RE007 growth inh = less growth of the S. pombe RE007 Vpr strain; Potency, µM (highest dose often 92.2 µM), for inactives: at the top dose activity change, negative = less growth, usual class: inhibitors; 360,000 compounds, 0.21% hits; S. pombe RE007 Vpr strain, BacTiter-Glo ATP luminescence, 24 h; AID 651644; active means well fitted falling curve with a large enough effect; inconclusive means small, poorly fitted or top-dose-only effect; inactive means no such curve, though single readings can be large or run the other way; further: nearly all actives have a fitted effect of over 50% in size
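Fission yeast RE007 carrying one integrated HIV-1 vpr copy, seeded at OD 0.01 in PMG+AL medium with 23 nL pinned compound. Grown 24 h at 30 degrees; viability read by BacTiter-Glo luminescence after 5 min.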
Sm TGR inh = S. mansoni TGR enzyme inhibition; 360,000 compounds, 3% hits; purified TGR, DTNB reduction, TNB absorbance 405 nm; Q962Y6; Potency, µM (series often up to 114 µM), inactives show top-dose activity change, negative = inhibition, hits mostly inhibitors; further: nearly all actives have a fitted effect of over 60% in size
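Kinetic colorimetric format: TGR-catalysed, NADPH-driven DTNB reduction monitored via TNB absorbance. Enzyme dispensed at 20 nM; compound exposure 15 min at room temperature before reaction start.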
* = called active by the depositor; ? = inconclusive; . = no result given; [ ] = dose if it differs, or a comment. Only some compounds are listed: those with a hit (about 3.4% of all), similar ones and a draw of the others. Unless noted, the call rests on the fitted dose curve; in most records, active means well fitted curve in the direction sought with a large enough effect; inconclusive means small, poorly fitted or top-dose-only effect, or another doubt; inactive means no such curve, though single readings can be large; an effect the other way counts as inactive or inconclusive. Unless noted, on the % scale 0 is the no-effect control and ±100 the full control effect; potency means the concentration at half of the fitted maximal effect.

SMILES | Giardia FBPA inh | AmpC inh detg | AmpC no deterg | RE007 growth inh | Sm TGR inh
Cc1ccc(Nc2nc(-c3ccccc3)c(CC(=O)O)s2)cc1 | -2% | ? | ? | ? | -35%
CCc1ccccc1NC(=O)CSc1nc2ccccc2n1CC(=O)N1CCCC1 | 1% | 3% | 73% | 27% | -3%
Cn1cccc1Cc1nnc(SCC(=O)N2CCCCCC2)n1-c1ccc(F)cc1 | 0% | -2% | 89% | -9% | ?
CCc1cc2ccc(C)cc2nc1SCC(=O)N1CCN(C(=O)c2ccco2)CC1 | 6% | -11% | 96% | -3% | 40µM*
Cc1cc(Cl)ccc1OCCCC(=O)N1CCN(C(=O)c2ccco2)CC1 | 3% | -15% | 81% | 22% | 50µM*
O=[N+]([O-])c1ccc(-c2ccc(C=Nc3cccc4ccccc34)o2)cc1 | -21% | ? | -42% | 0% | 1%
CCOC(=O)c1c(-c2ccc(C)o2)csc1NC(=O)CN1CCN(CC)CC1 | -5% | ? | 45% | 4% | 50µM*
O=C(N/N=C/c1c[nH]c2ccccc12)c1ccc(Br)cc1 | -1% | -11% | 20µM* | -21% | -4%
CN(C)CCCn1cnc2c1c(=O)[nH]c(=O)n2Cc1ccccc1 | -3% | -1% | -8% | -7% | -21%
CC1(C)C(=O)Nc2ccccc2N1C(=O)COC(=O)c1ccc([N+](=O)[O-])o1 | . | . | -23% | 23% | .
CCOc1ccc2c(c1)/C(=C(\C(Cl)=C(Cl)Cl)[N+](=O)[O-])N2 | -17% | 8% | -22% | 7% | 5.6µM*
O=C1CC(Nc2ccc(N3CCOCC3)cc2)C(=O)N1c1ccccc1 (centres undefined) | -13% | -1% | -18% | 18% | 35µM*
COc1cccc(NC(=O)Cn2cc3c(n2)CCCCC3)c1 | -3% | ? | -13% | 6% | -5%
O=C(CSc1nnc(-c2ccncc2)n1Cc1ccco1)N1c2ccccc2Sc2ccc(Cl)cc21 | 9% | -14% | -13% | -17% | 45µM*
CN1C[C@H](CO)C=C2c3cccc4[nH]cc(c34)C[C@H]21 | -37% | 4% | 6% | -10% | 11µM*
O=C(OCn1ncc(Br)c(Br)c1=O)c1c(F)cccc1F | -3% | ? | -23% | . | 0.56µM*
N#CCn1c(CCl)nc2ccccc2c1=O | -11% | 2% | -28% | 1% | 28µM*
CCOCCCNC(=O)/C(C#N)=C/c1ccc([N+](=O)[O-])o1 | ? | -10% | -6%[11.4 µM] | 45µM* | 8.9µM*
CCc1sc(C(C2C(=O)CC(C)(C)CC2=O)C2C(=O)CC(C)(C)CC2=O)cc1[N+](=O)[O-] | 14% | -3% | -30% | 0% | 4µM*
O=C(CCN1C(=O)/C(=C/c2cccs2)SC1=S)Nc1ccccn1 | 6% | -2% | -36% | -9% | -1%
CCOC(=O)CCCCC(=O)c1[nH]c(=O)[nH]c1CSc1nnc2c3cc(Br)ccc3n(C)c2n1 | -6% | -12% | -15% | . | -36%
CCC(C(=O)O)N1C(=O)C2CCCCC2C1=O (centres undefined) | 3% | 2% | -11% | 6% | 13%
Cc1cc(NC(=O)CC2CCCC2)n(-c2nc3ccccc3[nH]2)n1 | -13% | -9% | -22% | -7% | 22µM*
COC1=C(Nc2ccc(O)cc2)C(=O)c2ccccc2C1=O | ? | -10% | -17% | -28% | ?
CCOC(=O)CCCCC(=O)c1[nH]c(=O)[nH]c1CSc1nc2ccccc2[nH]1 | 2% | -6% | -10% | -8% | 3.2µM*
SMILES | Giardia FBPA inh | AmpC inh detg | AmpC no deterg | RE007 growth inh | Sm TGR inh
O=C(CSc1nnc(-c2ccc(Cl)cc2)n1Cc1ccco1)Nc1ccc2c(c1)OCCO2 | 3% | -17% | -31% | -18% | 25µM*
CC(=O)Nc1ccc(S(=O)(=O)N(Cc2ccco2)CC2CCCO2)cc1 (centres undefined) | 0% | ? | -9% | 30% | 25µM*
O=C(/C=C/c1cccc(F)c1)Nc1ccc(S(=O)(=O)Nc2ncccn2)cc1 | 7% | -3% | 11µM* | 0% | 7%
Cc1ccc(OC(=O)C(F)(F)F)c2c1NCCC2 | -26% | ? | -6% | 8% | 32µM*
Cc1ccc2cc(C#N)c(N3CCCC3)nc2c1C | -16% | ? | -38% | -26% | 20µM*
CCOc1ccccc1N1C(=O)CC(Sc2n[nH]c(-c3ccccc3)n2)C1=O (centres undefined) | -21% | -4% | -27% | ? | 0.56µM*
COc1ccccc1CNC(=O)CCCCn1c(=O)c2ccccc2n(CC(=O)Nc2c(C)cc(C)cc2C)c1=O | . | 22% | . | . | 4%
Cc1ccc(NC(=O)N(Cc2ccco2)C(C)c2ccco2)cc1C (centres undefined) | 1% | 3% | -15% | 1% | 1%
Cc1ccc(C)c(N2CCN(C(c3ccccc3)c3nnc(-c4ccccc4F)o3)CC2)c1 (centres undefined) | . | 13% | . | . | 7%
CNC(=S)Nc1ccc(C(N)=O)cc1 | 1% | -6% | -19% | -2% | 40µM*
O=[N+]([O-])c1ccccc1CCl | . | -3% | -14% | -7% | 40µM*
Cc1ccc(OCC(=O)Nc2ccc(N3CCN(S(C)(=O)=O)CC3)cc2)cc1C | 7% | 2% | -11% | -8% | 10%
Cc1nnc(NC(=O)CCn2c(=O)oc3ccc(Cl)cc32)s1 | 3% | 2% | -2% | 1% | -2%
C[CH2][Hg][S]c1ccccc1C(=O)O | 13µM* | . | . | -21% | .
CCOC(=O)c1[nH]c(=O)[nH]c1CSCCO | 1% | 3% | -13% | 4% | -20%
CCC(=O)Nc1cccc(NC(=S)NC(=O)c2ccc(C)cc2)c1 | -18% | -9% | -23% | 7% | .
Cc1cc(C)nc(NS(=O)(=O)c2ccc(NC(=O)C(C)C)cc2)n1 | -5% | ? | -15% | 6% | 1%
O=C(CCn1c(=O)oc2ccccc21)Nc1ccc(C(=O)O)cc1 | -5% | 3% | -4% | -7% | 6%
CCNC(=O)/C(C#N)=C/c1c(N2CCN(c3ccccc3)CC2)nc2ccccn2c1=O | -13% | -5% | 72% | 7% | -10%
CCN1C(C(=O)c2ccccc2)=C(OC(=O)COc2ccccc2)c2ccccc2S1(=O)=O | . | 4% | . | . | 16µM*
O=C1C(Cl)=C(Nc2ccc(O)cc2)C(=O)c2ccccc21 | ? | 6% | -21% | -28% | 2.2µM*
